A selection: hits, their analogues and other compounds. The true share with any hit is near 1.6%.
KCNH2 3.1 inh: inhibitors of human KCNH2 3.1 potassium channel isoform; U2OS KCNH2 3.1, thallium flux FluxOr; hits give low values; activity change, % (tested at about 1.8 µM); hit rate 0.95% among 340,000; AID 720553;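 active means maximum activity change below -70%; inconclusive means maximum activity change from -70% to -50%; inactive means maximum activity change above -50%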;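 further: thallium influx rate constant from kinetic fluorescence after stimulation buffer; on the % scale 0 is the no-effect control and ±100 the full control effect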
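FluxOr-based Tl+ influx in U2OS cells transduced with KCNH2 3.1 virus; rate constants normalized to DMSO controls.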
Akt phos inh: Akt phosphorylation inhibition. AID 651550. Neuro2A IGF-stimulated pAkt S473 HTRF, 20 min; hits give low values. hit rate 0.32% among 360,000. activity change, % for hits at 50 µM; in the data active means activity change below about -80%; inconclusive means mostly about -51% to -80%; further: on the % scale 0 is the no-effect control and ±100 the full control effect
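Neuro2A cells (4,500/well, DMEM with 0.5% FBS) were treated with compound at a single 50 µM final concentration, stimulated with 6 nM IGF for 20 min at 37 °C, and lysed. Phospho-Akt Ser473 was read by HTRF as 665/615 ratio ×10^4.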
gsp antagonist: gsp mutant antagonism; gsp-mutant cells, cAMP HTRF, 30 min; AID 624288; hit rate 0.4% among 340,000; Potency, µM (doses to about 76.9 µM), for the others: top-dose activity change, negative = inhibition, most hits filed as inhibitors; calls by dose curve; cell line not stated here;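 further: intracellular cAMP measured with PDE inhibitor Ro 20-1724 present during compound exposure; potency means the concentration at half of the fitted maximal effect; on the % scale 0 is the no-effect control and ±100 the full control effect; nearly all actives have a fitted effect of over 65% in size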
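Cells, 2000/well, grown 16–24 h in DMEM 10% FBS with 0.5 mg/ml G418, then compounds plus […] (300 uM addition stock), 30 min at 37C. cAMP read by HTRF (cAMP-d2 and anti-cAMP antibody-K in lysis buffer) after 30 min RT.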
GRP78 ERSR act: induces the endoplasmic reticulum stress response in human glioma cells | U87-MG GRP78 promoter luciferase reporter, 16 h | Potency, µM, inactives show top-dose activation, actives largely listed as activators | hit rate 0.02% among 420,000 | AID 602332; active means well fitted activation curve with a large enough effect; inconclusive means small, poorly fitted or top-dose-only effect; inactive means no such curve, though single readings can be large or run the other way; further: potency means the concentration at half of the fitted maximal effect; series mostly up to about 76 µM; % of control where 0% means no effect; nearly all actives have a fitted effect of over 35% in size
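Stably transfected U87-MG human glioma cells carrying a GRP78-based luminescent sensor were seeded at 1000 cells/well, pin-dosed with compounds and incubated 16 h. Luciferase reagent was then added, and end-point luminescence was read after 10 min at room temperature.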
KCNH2 WT inh: blocks the wildtype human KCNH2 potassium channel; hit rate 0.37% among 340,000; U2OS, BacMam KCNH2, thallium flux FluxOr; hits give low values; activity change, % at 1.84 µM;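 active means maximum activity change below -70%; inconclusive means maximum activity change between -70% and -50%; inactive means maximum activity change above -50%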; further: on the % scale 0 is the no-effect control and ±100 the full control effect
Target sequence (Q12809 whole entry, looked up): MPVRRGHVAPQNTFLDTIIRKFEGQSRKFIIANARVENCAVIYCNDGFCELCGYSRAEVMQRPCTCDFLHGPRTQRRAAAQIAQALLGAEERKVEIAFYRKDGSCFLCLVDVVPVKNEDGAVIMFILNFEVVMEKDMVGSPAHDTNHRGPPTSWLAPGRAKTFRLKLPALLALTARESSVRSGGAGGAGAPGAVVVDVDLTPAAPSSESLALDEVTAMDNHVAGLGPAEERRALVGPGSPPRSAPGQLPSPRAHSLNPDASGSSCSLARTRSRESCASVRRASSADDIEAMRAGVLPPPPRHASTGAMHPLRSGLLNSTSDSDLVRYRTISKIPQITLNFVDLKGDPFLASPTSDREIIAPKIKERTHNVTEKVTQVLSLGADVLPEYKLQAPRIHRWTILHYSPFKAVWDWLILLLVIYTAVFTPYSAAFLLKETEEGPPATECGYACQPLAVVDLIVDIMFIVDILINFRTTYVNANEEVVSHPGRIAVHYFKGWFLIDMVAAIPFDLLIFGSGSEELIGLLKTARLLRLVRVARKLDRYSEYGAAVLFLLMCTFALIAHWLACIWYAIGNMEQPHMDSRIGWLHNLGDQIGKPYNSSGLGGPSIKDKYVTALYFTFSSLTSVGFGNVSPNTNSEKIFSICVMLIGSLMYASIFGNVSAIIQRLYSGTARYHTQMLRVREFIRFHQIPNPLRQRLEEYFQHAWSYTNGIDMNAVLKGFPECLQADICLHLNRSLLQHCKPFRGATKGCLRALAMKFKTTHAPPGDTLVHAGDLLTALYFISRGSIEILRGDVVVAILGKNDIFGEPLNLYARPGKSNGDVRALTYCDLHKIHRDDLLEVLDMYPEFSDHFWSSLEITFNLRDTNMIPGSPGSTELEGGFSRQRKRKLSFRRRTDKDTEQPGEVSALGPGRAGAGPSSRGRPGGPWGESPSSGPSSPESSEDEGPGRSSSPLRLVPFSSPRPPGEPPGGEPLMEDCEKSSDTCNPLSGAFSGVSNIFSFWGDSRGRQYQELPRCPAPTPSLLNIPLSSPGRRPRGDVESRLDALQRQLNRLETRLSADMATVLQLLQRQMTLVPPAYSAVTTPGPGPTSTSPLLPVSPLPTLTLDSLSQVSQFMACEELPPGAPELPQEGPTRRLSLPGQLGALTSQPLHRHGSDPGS
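U2OS cells transduced with wild-type KCNH2 virus are loaded with FluxOr dye for 45 min, and thallium flux is measured in kinetic reads before and after stimulation buffer. Rate constants are normalized to DMSO controls.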
gsp ag: agonists of gsp mutant (McCune-Albright syndrome) | Potency, µM (highest dose often 76.9 µM), without a hit: top-dose activation (cAMP increase), usual class: activators | hit rate 0.13% among 340,000 | gsp mutant cells, cAMP HTRF, 30 min; active means well fitted activation curve with a large enough effect; inconclusive means small, poorly fitted or top-dose-only effect, or another doubt; inactive means no such curve, though single readings can be large or run the other way; cell line not stated here;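 further: phosphodiesterase inhibitor Ro 20-1724 added with compounds to block cAMP breakdown; potency means the concentration at half of the fitted maximal effect; nearly all actives have a fitted effect of over 60% in size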
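Cells in DMEM/10% FBS with G418 were pretreated with compounds in DMSO plus […] (300 uM stock) for 30 min at 37C. cAMP was measured by HTRF (cAMP-d2 plus anti-cAMP antibody-K) after 30 min at room temperature.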
* marks the source's active call; other numbers are inactive results; i = inactive; ? = inconclusive; nt = no result shown; [ ] = remark or other dose.

SMILES | KCNH2 3.1 inh | Akt phos inh | gsp antagonist | GRP78 ERSR act | KCNH2 WT inh | gsp ag
Cn1c(SCc2cccnc2)nc2c(c1=O)SCC2 | -5 | i | -2% | -5% | -28 | -12%[15.4 µM]
COc1ccccc1/C=C/CN1CCCC(CO)(CCc2ccccc2)C1 (stereo not given) | -75* | i | 9% | -3% | -26 | -56%
COc1cccc(COc2ccc3ccc(=O)oc3c2)c1 | -74* | i | 0% | 5% | -4 | -61%
C[C@]12C=CC(=O)C=C1[C@@H](F)C[C@@H]1[C@@H]2[C@@H](O)C[C@@]2(C)[C@H]1CC[C@]2(O)C(=O)CO | nt | nt | nt | -4% | nt | nt
COc1ccc(C(=O)N2CCC3(CC2)c2ccccc2[C@@H](NC(=O)c2ccccn2)[C@@H]3OC)c(O)c1 | nt | nt | nt | -5% | nt | nt
C=CCn1c(SCC(=O)N(C(C)CC)C2CCS(=O)(=O)C2)nc2ccccc2c1=O (stereo not given) | -88* | i | -5% | -2% | -33 | 18%
O=C(Cn1cncn1)N1CCOc2ccc(CN3CCN(c4ccccc4)CC3)cc2C1 | nt | nt | nt | -5% | nt | nt
CSc1ccc(S(=O)(=O)Nc2ccc3c4c(cccc24)CC3)cc1 | 6 | i | 28µM* | -3% | -32 | -26%
c1nc(NCC2CCCO2)c2[nH]cnc2n1 (stereo not given) | 16 | nt | 2% | -3% | -1 | 0%
N#Cc1ccc(OCC(O)CN2CCN(CC(O)COc3ccc(C#N)cc3)CC2)cc1 (stereo not given) | -107* | i | nt | -1% | -147* | -1%[15.4 µM]
COc1cccc(CC(=O)NCC2Cc3cc(Cl)cc(-c4ncccn4)c3O2)c1 (stereo not given) | nt | nt | nt | -8% | nt | nt
CCCCSc1nnc(-c2ccc(C)cc2)n1C | 8 | -113%* | 4% | -5% | 6 | -12%
COc1ccccc1C1C(C(N)=O)=C(C)Nc2nc(-c3ccccc3Cl)nn21 (stereo not given) | -1 | i | 5% | -1% | 3 | -11%
CN(C)c1ccc(/C=C/c2ccnc3c(Cl)cccc23)cc1 | nt | nt | nt | -4% | nt | nt
CCOc1ccc(CN2CCCC(CNC(=O)c3ccc(F)cc3)C2)cc1CO (stereo not given) | -101* | i | -11% | -4% | nt | 21%
COc1ccc(CN2CCC(CO)(CCOc3ccccc3)CC2)cc1C | -125* | i | 11% | -2% | -13 | -5%[15.4 µM]
COc1ccc(-c2c3c([nH]c(=S)c2C#N)CCC3)cc1 | -6 | i | 17% | 2% | -29 | 4.5µM*
CCOC(=O)C1(Cc2ccccc2)CCN(C2Cc3ccccc3C2)CC1 | -86* | i | 2% | -4% | -3 | 4%
Brc1cccc[n+]1CCCC[n+]1ccccc1Br | nt | nt | nt | -3% | nt | nt
Cc1ccc(SCC(=O)Nc2cc([N+](=O)[O-])ccc2O)cc1 | 1 | i | 50µM* | -2% | -1 | -28%[15.4 µM]
COc1ccccc1OCc1ccc(C(=O)Nc2cc(OC)c(OC)c(OC)c2)o1 | 14 | i | ? | -5% | -129* | -21%
O=C1/C(=C\c2ccccc2)CN(C(=O)CCN2CCCCC2)C/C1=C/c1ccccc1 | -75* | i | 14% | -12% | -17 | 1%
Cc1ccc(OCc2nnc(N)s2)cc1 | -9 | i | 1% | 1% | 5 | -4%
C[C@@H]1CN(Cc2ccc3c(c2)CN(C(=O)CCc2nc4ccc(F)cc4[nH]2)CCO3)C[C@H](C)O1 | nt | nt | nt | 0% | nt | nt
COc1cccc(-c2nc3cc4c(cc3cc2CN(C(=O)c2cc(C)nn2C)C2CC2)CCC4)c1OC | nt | nt | nt | -4% | nt | nt
OC(c1ccc2c(c1)CN(Cc1c[nH]c3ccccc13)CCO2)c1ccccn1 (stereo not given) | nt | nt | nt | -3% | nt | nt
